From PubChem BioAssay AID504602 (National Center for Advancing Translational Sciences (NCATS), 2011)
Inconclusive results are not listed. Activity calls are given as the source filed them. Calls follow the shape of the dose curve; as a rule, active = well fitted curve in the direction sought with a large enough effect; inconclusive = small, poorly fitted or top-dose-only effect, or effect the other way, or another doubt; inactive = no such curve, though single readings can be large or run the other way.

Test: Quantitative high throughput screen to test cell viability of anti-malarial compounds targeting the delayed death phenotype
Conditions: HepG2 viability, CellTiter-Glo luminescence, 48 h; series mostly up to 46.1 µM
Description: The biochemical processes that make this organelle essential for erythrocytic stage parasites are not well understood. However, antibiotics, such as azithromycin and tetracycline, which target the apicoplast translational machinery, have a potent antimalarial effect. […] We have developed a cell-based assay that measures parasite growth based on the expression of an integrated copy of a firefly luciferase reporter. To detect small molecules that cause this 'delayed death' phenotype, erythrocytes infected with the luciferase-expressing parasites were incubated with compounds for either one or two generations, corresponding to 48 and 96 hours, respectively. Compounds that inhibit parasite growth in the second generation, but not the first, should be enriched in antimalarials that target the apicoplast. Growth inhibition is detected by a decrease in luciferase activity. The goal of this counterscreen is to measure the cytoxoxicity (against HepG2 cell line) of a set of anti-malarial compounds that target the delayed death pheonotype as identified by the qHTS assay that inhibit the development of the apicoplast in the malarial parasite Plasmodium falciparum. NIH Molecular Libraries Probe Production Network [MLPCN] […]
Cells were plated at a density of 2000 cells/well/5uL in 1536 well white tissue culture plate with culture medium. […] Luminescence was measured using ViewLux (1 second, slow, 2X).

## C[C@@H]1CN([C@@H](C)CO)C(=O)c2cc(NC(=O)Nc3ccccc3)ccc2O[C@@H](C)CCCCO[C@H]1CN(C)C(=O)Oc1ccccc1
  outcome: inactive
